Assay results taken from PubChem BioAssay AID631 (The Scripps Research Institute Molecular Screening Center, 2007).
In all, about 200,000 compounds went through this assay and about 810 (0.41%) were called active. This is one part of a sample in which actives are shown more often than they occur. Cut-off read from the data, not from the text of the source: active = activation above about 19%; inactive = the rest.

target: Peroxisome proliferator-activated receptor gamma (Homo sapiens) (UniProt P37231); assay: PPARgamma agonists recruiting SRC-1 coactivator, primary screen, biochemical (AID 631); conditions: PPARgamma-SRC-1 coactivator recruitment biochemical assay; at 8 µM; hits give high values;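 note: 0% = DMSO and 100% = reference agonist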
Sequence (P37231 whole entry, looked up): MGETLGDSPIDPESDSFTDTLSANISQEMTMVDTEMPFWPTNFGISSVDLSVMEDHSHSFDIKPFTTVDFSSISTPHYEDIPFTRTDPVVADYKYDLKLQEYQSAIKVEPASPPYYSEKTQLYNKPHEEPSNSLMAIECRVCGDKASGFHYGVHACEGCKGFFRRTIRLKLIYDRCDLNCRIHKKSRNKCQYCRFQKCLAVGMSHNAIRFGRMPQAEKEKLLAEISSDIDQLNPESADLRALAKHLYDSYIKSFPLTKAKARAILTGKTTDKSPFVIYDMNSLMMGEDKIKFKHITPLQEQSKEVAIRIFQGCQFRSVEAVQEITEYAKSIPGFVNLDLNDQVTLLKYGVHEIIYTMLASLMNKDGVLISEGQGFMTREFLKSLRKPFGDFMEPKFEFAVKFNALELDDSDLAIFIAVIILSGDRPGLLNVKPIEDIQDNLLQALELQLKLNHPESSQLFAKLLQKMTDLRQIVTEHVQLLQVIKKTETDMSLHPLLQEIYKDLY

activation, active:
O=C(O)Cc1sc(-c2ccccc2)nc1-c1cccs1 28.9%, Cc1nc(-c2ccccc2)sc1-c1nc(-c2ccccc2)ncc1S(=O)(=O)c1ccccc1 19.3%, CSc1c(SCc2ccccc2)cnn(Cc2ccccc2)c1=O 24%, O=C(Oc1ccccc1)Oc1ccc2c(c1)oc(=O)c1ccccc12 33.7%, CCOC(=O)CC(=O)CSc1nc(-c2ccccc2)cc(-c2ccc(Cl)cc2)c1C#N 22.2%, Nc1ccc(Nc2ccccc2)cc1 20.9%, COc1ccc(/C(O)=C2/C(=O)C(=O)N(c3nc(C)c(C)s3)C2c2ccco2)cc1 (configuration not stated) 22.1%, CC(=O)n1c(C=Nc2ccccc2)c(O)c2ccccc21 22.7%, COC(=O)c1[nH]c2ccc(Br)cc2c1NC(=O)Oc1ccccc1 20.2%, CN(C)c1ccc(N/C=C/C(=O)C(F)(F)F)cc1 31.5%, Cc1ccc(NS(=O)(=O)c2cccs2)cc1S(=O)(=O)N1CCCCCC1 27.9%

activation, inactive:
CCn1ccnc1CN(C)Cc1nc(-c2ccc3c(c2)OCO3)no1 3.8%, CC(C)N(Cc1ccccc1)C(=S)Nc1ccc(OC(F)F)cc1 -4.1%, CCCN1CNC(=S)N(CCc2ccccc2)C1 4%, CCC(C)(C)NC(=O)C(c1ccccn1)N(C(=O)c1csnn1)c1ccccc1 (configuration not stated) 3.1%, CC(C)CC(CC(C)C)=NNC(=O)c1ccc(CSc2nncn2C)cc1 9.8%, COc1ccc(NC(=O)c2ccccc2CC[N+](=O)[O-])cc1 3.6%, COc1ccc2c(c1)CCc1cn3ncc(C#N)c3nc1-2 2.5%, CCS(=O)(=O)Nc1cc(C(=O)OC)ccc1C(=O)OC 7%, COc1ccc2c(Cl)c(C(=O)NCc3ccco3)sc2c1 -0.6%, CCCOc1ccc(N/C=C/C(=O)C(C)(C)C)cc1 2.3%, CCOc1ccc(N=Cc2c(O)n(-c3cccc(C)n3)c(=O)c3ccccc23)cc1 1.1%, CC1=C(C(=O)N(C)C)C(c2ccccc2OC(F)F)NC(=O)N1 (configuration not stated) 6.7%, COCC1CCCN(Cc2nc(-c3ccc4c(c3)OCO4)no2)C1 (configuration not stated) 10.9%, CCCc1nnc(NC(=O)c2cccs2)s1 -1.6%, COc1ccc(/C(O)=C2\C(=O)C(=O)N(Cc3ccco3)C2c2ccc(OC)cc2OC)cc1 (configuration not stated) 2%, O=C1CCC(=O)N1c1ccc(NCCc2ccccc2F)c([N+](=O)[O-])c1 9%, Cc1cc(Nc2ccccc2)n(C(=O)c2ccc(N)cc2)n1 3.5%, CCOc1ccc(S(=O)(=O)Nc2ccncc2)c(C)c1C 7.6%, CCN1CCN(c2cc3nc(C)n(Cc4ccccc4)c(=O)c3cc2NC(=O)c2ccccc2F)CC1 3.9%, O=C(C1CCN(C2CCN(Cc3cccc4c3OCO4)CC2)CC1)N1CCOCC1 1.6%, Cc1cc(C(F)(F)F)n2ncc(-c3ccccc3)c2n1 -0.8%, N#C/C(C(=O)N1CCOCC1)=C1/SC(Cc2ccc(F)cc2)C(=O)N1c1ccccc1 (configuration not stated) -4.4%, Cc1ccc(C(=O)CNc2ccc(F)cc2)cc1 -3.3%, O=C(O)c1ccn(COc2ccc(Br)cc2)n1 7.4%, Cc1ccc(C(=O)NCC(=O)O)cc1S(=O)(=O)N1CCCCC1 2.2%, O=C(/C=C/c1cnc2ccccc2n1)NC1CCCCCC1 -0.4%, CCN(CC)CCCNC(=O)c1cc(-c2cccc(Cl)c2)on1 3.6%, CNS(=O)(=O)c1ccc(N2CCCC2=O)c([N+](=O)[O-])c1 -1.5%, O=C(COc1cccc2ccccc12)Nc1cc(S(=O)(=O)N2CCOCC2)ccc1N1CCOCC1 5.6%, COc1ccc(-c2ccc(CCC(=O)O)n2NC(=O)c2ccc(C(C)(C)C)cc2)cc1 4.4%, CNC(=O)c1[nH]cnc1C(=O)N[C@@H](CC(C)C)C(=O)OC(C)(C)C 5.5%, Cc1cc(C)c2cc(CN(Cc3nnnn3Cc3ccc(F)cc3)C3CCCC3)c(=O)[nH]c2c1 2.6%, COCCCNC(=S)NNC(=O)C(O)(c1ccccc1)c1ccccc1 -2.3%, COc1ccccc1CCNC(=O)CSc1nnc2ccc(-c3cccnc3)nn12 4.1%, Cc1cnc(C(=O)N2CCCC(C(=O)c3ccc(C(F)(F)F)cc3)C2)cn1 (configuration not stated) 5.6%, COc1cc(NC(=O)COC(=O)c2cnc(C)cn2)c(C)cc1[N+](=O)[O-] -1%, Cc1ccc(C(=O)Cc2nnc(C)s2)cc1 -2.5%, CC/C(=N\NC(=O)c1ccccc1Cl)c1ccc(Br)s1 4.2%, CSc1nc2nc(-c3cccc(C(F)(F)F)c3)ccn2n1 3.3%, CS(=O)(=O)N(CC(=O)NC1CCCC1)Cc1ccc(F)cc1 6.9%, CCCCn1c(=O)c(C(C)=O)c(O)c2ccccc21 0.5%, Cc1cc(C)c2nc(N3CCCC3)c(C#N)cc2c1 3.7%, C/C(=N\NC(=O)OC(C)(C)C)c1ccc[nH]1 -0.7%, O=C(NCCOc1ccccc1F)Nc1ccc(Br)cc1 3.6%, COc1ccccc1CC(NC(C)=O)C(=O)NC1CCN(C(=O)Nc2ccccc2Cl)CC1 (configuration not stated) 5.1%, Cc1cc(NC(=O)COC(=O)COc2ccc(Cl)cc2C)c([N+](=O)[O-])cc1C -2.9%, Cc1cccc2cc(C#N)c(N3CCCC3)nc12 7.6%, COc1cc2c(cc1OC)C(=O)NCC(C)(C)O2 9.4%, COc1ccc(CCN=C2SCC(=O)N2Cc2ccccc2)cc1OC -0.6%, C=CCn1c(-c2sc(-c3ccccc3)nc2C)n[nH]c1=S 0.8%, COc1cc(CNC2CCCC2)c(Br)cc1OCc1ccccc1 1.4%
